# Compound activity (PubChem BioAssay)
# Shown are actives, neighbours in structure and some others; about 2.9% of the full set was active somewhere.
# ADAM10 inh = inhibits human ADAM10; O14672; recombinant ADAM10, EDANS/DABCYL FRET peptide cleavage, 3 h; inhibition, % at 7 µM; 0.62% of 370,000 active;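 active means inhibition above a per-campaign cutoff equal to the mean of compounds falling between control-based bounds plus 3 SD, cut at about 20% in these data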;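 further: 0% = DMSO wells while the 100% control is not disclosed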
# PLCg1 inh = PLC-gamma1 (human) inhibition, primary screen | purified PLC-gamma1, fluorogenic substrate, fluorescence | AID 720700 | inhibition, % at 12.2 µM | 0.84% of 370,000 active | P19174; in the data active means inhibition above about 9.5%
# PLC-beta3 inh = blocks human PLC-beta3 enzyme activity; Q01970; inhibition, % at 12.2 µM; 0.18% of 370,000 active; Purified PLC-beta3, fluorogenic substrate, fluorescence; in the data active means inhibition above about 11%;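 further: 0% = median of compound wells on plate and 100% = full blocker control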
# proKLK7 act = activators of human kallikrein-7 zymogen | P49862 | purified proKLK7, EDANS-DABCYL substrate fluorescence; 100% is mature enzyme control, 0% vehicle | activation, % at 7 µM | 0.9% of 370,000 active | AID 652039;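 active means activation above the mean of all tested compounds plus 3 SD, computed per campaign excluding outliers beyond control limits, cut at about 13% in these data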
# ADAM17 inh = ADAM17 inhibition, QFRET primary screen; P78536; recombinant ADAM17, EDANS/DABCYL FRET peptide cleavage; inhibition, % at 6.95 µM; 0.83% of 370,000 active;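 active means inhibition above the mean of compounds lying between control limits plus 3 SD, set per campaign, cut at about 8.5% in these data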;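 further: 0% = DMSO-only wells as the low control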
# * = called active by the depositor; i = inactive; · = not tested or not shown.
SMILES,ADAM10 inh,PLCg1 inh,PLC-beta3 inh,proKLK7 act,ADAM17 inh
Cc1c(C(=O)Nc2cccc(N(C)S(C)(=O)=O)c2)cccc1[N+](=O)[O-],6,14*,14*,0,7
CC(NC(=O)COC(=O)C12CC3CC(CC(O)(C3)C1)C2)c1ccccc1 (stereo not given),1,13*,13*,0,6
O=[N+]([O-])c1cc(/C=N/Nc2nc3ccccc3[nH]2)c(O)cc1O,14,48*,4,-1,4
CC(C)Oc1nnnn1-c1ccccc1,3,3,3,1,2
CCOc1ccc(NC(=S)NC(=O)c2cncc(Br)c2)cc1,7,8,5,1,8
CC(=O)c1ccc(OCC(=O)OCC(=O)Nc2sccc2C(N)=O)cc1,-8,-5,-8,0,-2
COc1ccc(CN(C)CCc2ccccn2)cc1OC,-3,11*,13*,-1,3
O=C(O)c1cc(N2N=C(C(F)(F)F)/C(=C/C=C/c3ccco3)C2=O)ccc1Cl,4,63*,1,0,5
Cc1cccc(OCCSCc2nc3ccccc3[nH]2)c1,3,-3,-4,0,-3
O=C(NCc1cccs1)c1cc2c(s1)-c1ccccc1OC2,i,i,i,-18,i
O=C(NNC(=O)c1ccccc1)C(=O)N1CCCCC1,-6,2,4,0,-3
COC1=C[C@H](C(=O)NCCNC(C)=O)[C@@]2(C)Cc3ccccc3[C@H]2CC1=O,-3,1,0,1,0
Cc1ccccc1NS(=O)(=O)c1ccc(NC(=O)CSCc2ccc(Br)cc2)cc1,32*,9,-5,0,15*
CN1CCN(c2ncnc3c2[nH]c2ccc(F)cc23)CC1,-329,-114,-155,20*,-103
COC(=O)C1CN(Cc2ccccc2)CCS(=O)(=O)N1Cc1ccc(Cl)cc1 (stereo not given),4,2,2,0,2
Cc1ccc(-c2cc(C(=O)Nc3ccc(S(=O)(=O)Nc4nccs4)cc3)c3ccccc3n2)c(C)c1,40*,-14,4,0,20*
Cn1cc(P(=S)(N2CCOCC2)N2CCOCC2)cc1P(=O)(N1CCOCC1)N1CCOCC1,2,18*,-4,0,1
CCN=C1NC(c2ccc(C(F)(F)F)cc2)C(C(=O)OC)=C(C)N1Cc1cccc(C(F)(F)F)c1 (stereo not given),-2,7,2,0,2
C[C@@H]1CN([C@H](C)CO)C(=O)c2cc(Br)cnc2O[C@H]1CN(C)C(=O)c1ccccc1,0,11*,7,0,0
O=C(CN(c1cccc(C(F)(F)F)c1)S(=O)(=O)c1ccc(Cl)c([N+](=O)[O-])c1)NCc1ccc(F)cc1,20*,8,11*,0,4
CC(OC(=O)c1ccco1)C(=O)Nc1ccc(C(F)(F)F)cc1 (stereo not given),1,12*,-2,0,1
CCOC(=O)CCc1c(C)c2ccc(O)cc2oc1=O,i,i,i,45*,i
CN(CCOc1ccc(Cl)cc1)C(=O)CNS(=O)(=O)c1ccc(N(C)C)c([N+](=O)[O-])c1,-5,3,-3,0,-3
COc1cc2c3nnc(-c4ccc(F)cc4)c-3cn(Cc3ccccc3)c2cc1OC,i,i,i,29*,-220
COc1ccc(N2CCN(C(=O)CN(c3ccccc3)S(=O)(=O)c3ccc(OC)cc3)CC2)cc1,0,5,3,0,-1
SMILES,ADAM10 inh,PLCg1 inh,PLC-beta3 inh,proKLK7 act,ADAM17 inh
O=C(c1ccc(F)cc1)c1cccc(C(=O)c2ccc(F)cc2)n1,-7,3,11*,-1,2
O=C(Nc1ccc2c(c1)OCO2)c1cc(-c2cccc(O)c2)on1,-4,-14,-35,1,-3
O=C(CSc1nnc(CNc2ccc(F)cc2)o1)N1c2ccccc2Sc2ccccc21,24*,2,2,-1,8
Cc1cccc2sc(NC(=O)CN(C)S(=O)(=O)c3cccs3)nc12,12,2,-35,0,2
O=C(CN1CCOCC1)Nc1cccc(S(=O)(=O)N2CCCCCC2)c1,8,7,2,0,1
C[C@H](CO)N1C[C@H](C)[C@@H](CN(C)C(=O)Nc2ccc3c(c2)OCO3)Oc2c(NC(=O)Nc3ccc(C(F)(F)F)cc3)cccc2C1=O,11,-13,-15,0,9.4*
COC(=O)c1ccc(C(=O)OC)c(NC(=O)CSCC(=O)O)c1,-45,-12,-18,0,-15
